Our source for the PBM binding z-score values is the supplement of paper PMC6555819.

The experiment deals with VDR:RXRa (NR concentration 270 nM, RXRa partner concentration 90 nM). The experiment in a line: PBM binding z-score (relative to random genomic background probes); higher = stronger binding; sequences stand for … in GC…GCGATTGACAGCGTAGAATGAAGG
On the procedure: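 Protein-binding microarray (Agilent 4x180K custom design, double-stranded 60-nt probes: 5' GC cap, 34-nt variable region, 24-nt constant primer region; full probe sequence given). Purified or IVT nuclear receptor:RXRα heterodimers (3:1 NR:RXRα, mostly 270:90 nM) or homodimers were incubated for 1 h in PBS with 2% milk and no ligand, then detected with Alexa488 antibodies. Fluorescence from o1-orientation probes (~5 replicates averaged) was converted to z-scores against 500 random hg19 background probes. Variable regions are seed direct-repeat (DR0–DR5) sites, all their single-nucleotide variants and half-site ablations.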
As for TGTCAATGTTCAAAGGTAACGTAAGTATCCACAC, the PBM binding z-score came out at 0.373.

ATATGTAGGTTAGCTGGGGTCCTTCAGACTAGGC returned a PBM binding z-score of 0.978.

The sequence ACTCGGATGACAAAGGTCAGAGCTACGCCAGTGA had a PBM binding z-score of 3.14.

For AATACGGGGTCACTAGGCCAGAGTAGGTACGAAT, the PBM binding z-score was found to be 6.16.

Turning to CCGAGGAGGTTACGAGGGGGCATTCAGTGCGAAT, the PBM binding z-score came out at 6.29.

With CCTTACGGGTCACTCCAGGTTATATCATCGGAGT, the PBM binding z-score turned out to be 4.52.

CGAACTAGGTCAAGGCCAGTGAATCTCCGCACGC: the PBM binding z-score is 1.31.

Take AATACAGGGTGACTAGGCCAGAGTAGGTACGAAT: the PBM binding z-score amounted to 0.257.

For CCGAGTAGGTTACTAGGGGGCATTCAGTGCGAAT, the PBM binding z-score is 5.13.

Regarding CGTCAAAGATCAAGGTAACGTAACAGAAAGCAGC, the PBM binding z-score is -0.129.

In turn, CCTACTGGGCCGTTCAGAGGTCATTGATCATATG came in with a PBM binding z-score of 3.58.

Sequence AAAACAGGGTCATCGTAGGCCAGAGTACGCACAG returned a PBM binding z-score of 5.38.

The sequence TAGCCTAGGTCATGCGGCCCAGTATAGTGTCGGC displayed a PBM binding z-score of 1.77.

The sequence AGCGAAAGGTCGAGGTGAGTATAGAGAAAGGGAA registered a PBM binding z-score of 2.71.

For the sequence CGTCCAAGGTCATATGAGGTCAGTGAAGACAGAT, the PBM binding z-score came to 7.19.

Consider CCGACTGGGGCAAGGTCACCATAACGCACAGCCA, for which the PBM binding z-score is 3.26.

Sequence TACCCTAGGTCATTCAGGGGCCAGTATAGAAAGC registered a PBM binding z-score of 3.44.

For GATACAGGGTCGGCTAGAGGCCAGAGTATGGAAA, the PBM binding z-score is 0.547.

CCTTACGGGTCACGAGGTTGTAGCACGACGAGCG returned a PBM binding z-score of 5.26.

The sequence CGCACTAGGTCATCCAGGACAGTGAATACATTGA showed a PBM binding z-score of 4.38.

ACTCGGAGGACAAAGGTCAGGGCTACGCCAGTGA had a PBM binding z-score of 3.43.

With CCTACTGGGCCAAAGAGGTCATTGATGCCGATAA, the PBM binding z-score turned out to be 5.68.

ATCAAAAGGTCGAGGTGAGTATAGAGAAAGGGAA registered a PBM binding z-score of 3.29.

In turn, GATACAGGGTCAAGGTCAGAGTACGCGTATTGAT showed a PBM binding z-score of 5.53.

In turn, ATATGTAGGTTATCGGGTCATACAGTTTGCGCAT had a PBM binding z-score of 5.13.

As for CCAACTAGGTCAAAGGACAGTGAAAGGCGACGTA, the PBM binding z-score was determined as 1.45.

The sequence CCTACTGGGCCAAAAAGTTCATTGATGCCGATAA yielded a PBM binding z-score of 3.68.

For AGAATGAGGTCAAGATCAGGGAAACAGAATACAT, the PBM binding z-score was determined as 4.93.

Sequence TGTCAACGTTCAAAGGTAACGTAAGTATCCACAC registered a PBM binding z-score of 0.617.

CAAACTAGGTCACCGAAAGGTCAAAGTCCGCATG had a PBM binding z-score of 6.46.

For the sequence CCTTACGGGTCCCTCCAGGTTATAGCATCGGAGT, the PBM binding z-score stood at 0.0642.

Turning to TATTCAGGGTCAAAGGCCAGAGTACGAATGTCGA, the PBM binding z-score was 5.12.

CGAACTAGGTCATTGACAGGACAGTGGATAGTAA displayed a PBM binding z-score of 2.15.

Sequence TAGCCTAGGTCATTCAGGGGCCACTATAGAAAGC showed a PBM binding z-score of 3.95.

Regarding AATAAAGGGTCATCGTAGGCCAGAGTACGCACAG, the PBM binding z-score stood at 5.33.

On to CGAACTAGGTCTAAGGACAGTGAAAGGCGACGTA, for which the PBM binding z-score is -0.556.

Take CCTAGTTGTTCAGGAGGTCACACACCGGATATGA: the PBM binding z-score is 3.9.

Turning to TCTCGGAGGACACTAAAGGTCAGAGCTCGACATC, the PBM binding z-score was determined as 3.2.

As for TAGCCTAGGTCATTCAGGGGCCAGCATAGAAAGC, the PBM binding z-score was found to be 2.97.

AGAATGGGGTTACCAAAGATCAGGGAAACGCTTG displayed a PBM binding z-score of 2.66.
